High-throughput results: PubChem BioAssay, National Center for Advancing Translational Sciences (NCATS)
HT1080 IDH1KD tx – qHTS for induction of synthetic lethality in tumor cells producing 2HG: qHTS for the HT-1080-IDH1KD cell line; HT-1080 IDH1 knockdown viability, ATP luminescence, 48 h; Potency, µM (doses to about 46.1 µM), without a hit: top-dose activity, negative = toxicity, most hits filed as cytotoxic; 360,000 tested, 2% active;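 further: potency means the concentration at half of the fitted maximal effect; 0% = DMSO wells and -100% = cell-free medium wells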
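% activity derives from luminescence (CellTiter-Glo), normalised to DMSO and no-cell wells. HT-1080-IDH1KD cells, 750/well, had 48 h compound exposure at 37 °C.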
DT40 TDP1 CPT – qHTS for Inhibitors of human tyrosyl-DNA phosphodiesterase 1 (TDP1): qHTS in cells in presence of CPT. chicken DT40 Tdp1-/-;hTDP1 cells + 20 nM CPT, ATP luminescence, 48 h. Potency, µM (top dose mostly 46.2 µM), without a hit: at the highest dose activity change, negative = growth inhibition, hits mostly inhibitors. 420,000 tested, 12% active. AID 686979, 2013; further: potency means the concentration at half of the fitted maximal effect; nearly all actives have a fitted effect of over 55% in size
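Cell growth measured by CellTiter-Glo luminescence after a minimum 48 h, 37 C compound exposure with 20 nM CPT in Tdp1-knockout DT40 cells stably expressing hTDP1, seeded 400/well; qHTS titration format.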
HT1080NT lethal – qHTS for induction of synthetic lethality in tumor cells producing 2HG: qHTS for the HT-1080-NT fibrosarcoma cell line. HT-1080-NT fibrosarcoma viability, CellTiter-Glo ATP luminescence, 48 h. Potency, µM (series often up to 46.1 µM), for the others: at the top dose activity, negative = less viability, hits mostly cytotoxic. AID 686970, 2013. 360,000 tested, 1.6% active;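 further: NT is the 2HG producing partner of a matched IDH1 knockdown line; potency means the concentration at half of the fitted maximal effect; 0% = DMSO-treated cells and -100% = media-only wells without cells; nearly all actives have a fitted effect of over 55% in size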
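Luminescent CellTiter-Glo readout after 48 hours of compound exposure at 37 degrees C defined viability of HT-1080-NT cells. Activity was normalized to DMSO wells and cell-free media wells; concentration-response curves were fitted and assigned curve classes.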
IL1B secr inh – qHTS for Inhibitors of Inflammasome Signaling: IL-1-beta AlphaLISA Primary Screen; THP-1 LPS/ATP IL-1B secretion, AlphaLISA, 16 h; stronger effect = lower value; activity change, % at 57.5 µM; 360,000 tested, 4.7% active; AID 743279, 2014; in the data active means activity change below about -50%; inconclusive means mostly about -30% to -49%
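Secreted IL-1B measured by AlphaLISA bead assay after 16 h compound exposure of THP-1 cells; compounds (final up to 57.5 uM) added 1 h before LPS (250 ng/mL) and ATP (1.25 mM) stimulation; lower signal means less secretion.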
DT40 TDP1 no CPT – qHTS for Inhibitors of human tyrosyl-DNA phosphodiesterase 1 (TDP1): qHTS in cells in absence of CPT; Potency, µM (highest dose often 46.2 µM), for inactives: at the highest dose activity change, negative = growth inhibition, hits mostly inhibitors; 420,000 tested, 15% active; AID 686978, 2013; DT40 Tdp1-/- hTDP1 cells, no CPT, ATP luminescence, 48 h; further: potency means the concentration at half of the fitted maximal effect; nearly all actives have a fitted effect of over 55% in size
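DT40 Tdp1-/-;hTDP1 cells, no CPT (DMSO vehicle only), 400 cells/well; compounds pin-transferred; ≥48 hr, 37 °C; CellTiter-Glo 30 min RT dark, luminescence read.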
* hit, by the source's call; [ ] = another dose, or the depositor's remark. Compounds with a hit are over-represented: about 19% of the library has one in this group of screens. Unless noted, the call rests on the fitted dose curve; in most records, active means well fitted curve in the direction sought with a large enough effect; inconclusive means small, poorly fitted or top-dose-only effect, or another doubt; inactive means no such curve, though single readings can be large; an effect the other way counts as inactive or inconclusive. Unless noted, on the % scale 0 is the no-effect control and ±100 the full control effect.

CC(c1ccccc1)N1CCc2[nH]c(=S)[nH]c(=O)c2C1 (stereo unspecified) was read as HT1080 IDH1KD tx 10%, DT40 TDP1 CPT -9%, HT1080NT lethal 9%, IL1B secr inh 20 and DT40 TDP1 no CPT -9%.
`CCC(C)C(NC(=O)OC(C)(C)C)C(=O)NC(C)C(N)=O` (stereo unspecified) gave HT1080 IDH1KD tx 5%, DT40 TDP1 CPT -4%, HT1080NT lethal 27%, IL1B secr inh 13 and DT40 TDP1 no CPT 9%.
For Cn1c(-c2sc(=S)n(-c3ccccc3)c2N)nc2ccccc21 the results were HT1080 IDH1KD tx 4%, DT40 TDP1 CPT -3%, HT1080NT lethal 7%, IL1B secr inh 42 and DT40 TDP1 no CPT -19%.
Cc1ccc(S(=O)(=O)CC(C)N2CCN(C3CCCCC3)CC2)cc1 (stereo unspecified) was read as HT1080 IDH1KD tx -9%, DT40 TDP1 CPT 1%, HT1080NT lethal 1%, IL1B secr inh -8 and DT40 TDP1 no CPT -23%.
Cc1ccc(C(C(=O)NC2CCCC2)N(CCCO)C(=O)Cn2nnc(-c3ccc(C)o3)n2)cc1 (stereo unspecified) was read as HT1080 IDH1KD tx 7%, DT40 TDP1 CPT -15%, HT1080NT lethal 0%, IL1B secr inh -25 and DT40 TDP1 no CPT -26%.
For COc1ccc(S(=O)(=O)N2CCCCCC2)cc1C(=O)N(C)CC(=O)Nc1ccc(Cl)c(Cl)c1 the results were HT1080 IDH1KD tx -21%, DT40 TDP1 CPT inconclusive, HT1080NT lethal -29%, IL1B secr inh -59* and DT40 TDP1 no CPT inconclusive.
`CCCCn1c(SCC(N)=O)nc2c(sc3ccccc32)c1=O` gave HT1080 IDH1KD tx -9%, DT40 TDP1 CPT inconclusive, HT1080NT lethal 22µM*, IL1B secr inh -21 and DT40 TDP1 no CPT inconclusive.
`O=C(CSc1nc2ccccc2s1)Nc1ccc(N2CCOCC2)c(Cl)c1` gave HT1080 IDH1KD tx -4%, DT40 TDP1 CPT 16µM*, HT1080NT lethal 3%, IL1B secr inh -4 and DT40 TDP1 no CPT 21µM*.
For CC(NC(=O)Nc1cccc(Cl)c1)C(c1cccs1)N1CCCC1 (stereo unspecified) the results were HT1080 IDH1KD tx -1%, DT40 TDP1 CPT -5%, HT1080NT lethal -5%, IL1B secr inh -54* and DT40 TDP1 no CPT inconclusive.
Screening COCCN1Cc2cccc(C(=O)Nc3ccc(C)cc3)c2C1=O returned HT1080 IDH1KD tx -5%, DT40 TDP1 CPT -28%, HT1080NT lethal 6%, IL1B secr inh -68* and DT40 TDP1 no CPT inconclusive.
`CCCCNC(=O)c1ccc2nc(CC)c(N(C)Cc3ccc(OC)cc3)n2c1` gave HT1080 IDH1KD tx 0%, DT40 TDP1 CPT 16µM*, HT1080NT lethal 1%, IL1B secr inh -10 and DT40 TDP1 no CPT inconclusive.
Screening CC(=O)N1c2ccc(S(=O)(=O)N3CCC(C(=O)NC4CCC(C)CC4)CC3)cc2CC1C (stereo unspecified) returned HT1080 IDH1KD tx 5%, DT40 TDP1 CPT -24%, HT1080NT lethal 2%, IL1B secr inh 33 and DT40 TDP1 no CPT -13%.
`CN1CCN(CCCNC(=O)c2ccc(/C=C3\Oc4ccccc4N(Cc4ccccc4F)C3=O)cc2)CC1` gave HT1080 IDH1KD tx -28%, DT40 TDP1 CPT inconclusive, HT1080NT lethal -9%, IL1B secr inh 61 and DT40 TDP1 no CPT 21µM*.
For Cc1ccc(-c2onc(C)c2C)cc1S(=O)(=O)NC1CCCCC1 the results were DT40 TDP1 CPT inconclusive and DT40 TDP1 no CPT 26µM*.
`COC(=O)C[C@@H]1C[C@H]2c3cc(NC(=O)CC4CC4)ccc3O[C@H]2[C@@H](CO)O1` gave HT1080 IDH1KD tx 10%, DT40 TDP1 CPT 1%, HT1080NT lethal 15%, IL1B secr inh 20 and DT40 TDP1 no CPT -2%.
`CC1(C)CC(N=c2cc(-c3ccccc3)oc3ccc(Cl)cc23)CC(C)(C)N1` gave HT1080 IDH1KD tx 16µM*, DT40 TDP1 CPT 5.2µM*, HT1080NT lethal 7.3µM*, IL1B secr inh -102* and DT40 TDP1 no CPT 5.8µM*.
For COc1ccc(C(C(=O)Nc2c(C)cccc2C)N2CCN(C)CC2)cc1 (stereo unspecified) the results were HT1080 IDH1KD tx 12%, DT40 TDP1 CPT 12%, HT1080NT lethal 12%, IL1B secr inh 0 and DT40 TDP1 no CPT 5%.
Screening O=[N+]([O-])c1ccc(Cl)cc1Sc1nc2ccccc2o1 returned HT1080 IDH1KD tx 5%, DT40 TDP1 CPT inconclusive, HT1080NT lethal -3%, IL1B secr inh -58* and DT40 TDP1 no CPT inconclusive.
`Cc1cccc(N2CCN(C(=O)CCC(=O)NNc3nc4ccccc4c4nc(C)nn34)CC2C)c1` (stereo unspecified) gave DT40 TDP1 CPT 18µM* and DT40 TDP1 no CPT 23µM*.
COCCCNC(=O)c1cn(CC(C)C)c(=O)c2c1c1ccccc1n2C was read as HT1080 IDH1KD tx -3%, DT40 TDP1 CPT inconclusive, HT1080NT lethal 1%, IL1B secr inh -20 and DT40 TDP1 no CPT -25%.
For Cc1cccc(CS(=O)(=O)c2ncc(Cl)c(C(=O)Nc3nnc(C(C)C)s3)n2)c1 the results were HT1080 IDH1KD tx 7.3µM*, DT40 TDP1 CPT 4.6µM*, HT1080NT lethal 10µM*, IL1B secr inh -102* and DT40 TDP1 no CPT 13µM*.
Cc1cc(NCCCCCCCNc2cc(C)nc3cc([N+](=O)[O-])ccc23)c2ccc([N+](=O)[O-])cc2n1 was read as HT1080 IDH1KD tx inconclusive, DT40 TDP1 CPT 1.6µM*, HT1080NT lethal inconclusive, IL1B secr inh -103* and DT40 TDP1 no CPT 1.3µM*.
`C/C(=N\NC(=O)c1cccc(F)c1)c1ccc(Br)s1` gave HT1080 IDH1KD tx 5.6µM*, DT40 TDP1 CPT 5.6µM*, HT1080NT lethal 11µM*, IL1B secr inh -2 and DT40 TDP1 no CPT 7.1µM*.
COC(=O)Cn1c(C2CC(=O)N(c3c(C)cccc3C)C2)nc2ccccc21 (stereo unspecified) was read as DT40 TDP1 CPT 0% and DT40 TDP1 no CPT -19%.
For N#CCN1C(=O)NC2(CCCc3sccc32)C1=O (stereo unspecified) the results were HT1080 IDH1KD tx 11%, DT40 TDP1 CPT 1%, HT1080NT lethal -4%, IL1B secr inh 6 and DT40 TDP1 no CPT -3%.
For CCOc1ccc(/C=N/NC(=O)c2[nH]ncc2Br)c(O)c1 the results were HT1080 IDH1KD tx 5.2µM*, DT40 TDP1 CPT 5.2µM*, HT1080NT lethal 7.3µM*, IL1B secr inh 135 and DT40 TDP1 no CPT 5.2µM*.
`CCCCNC1=CC(=O)C(=O)c2ccccc21` gave HT1080 IDH1KD tx 23µM*, DT40 TDP1 CPT 8.2µM*, HT1080NT lethal -5%, IL1B secr inh 20 and DT40 TDP1 no CPT 21µM*.
